Compound activity from PubChem.
TDP1 cell noCPT: qHTS for Inhibitors of human tyrosyl-DNA phosphodiesterase 1 (TDP1): qHTS in cells in absence of CPT; Potency, µM (highest dose often 46.2 µM), inactives show at the top dose activity change, negative = growth inhibition, hits mostly inhibitors; 420,000 tested, 15% active; DT40 Tdp1-/- hTDP1 cells, no CPT, ATP luminescence, 48 h; note: % is set by controls: 0 for no effect and ±100 for the full control effect; nearly all actives have a fitted effect of over 55% in size
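Luminescent ATP content (CellTiter-Glo) served as the growth readout. Knockout chicken DT40 cells expressing human TDP1 were exposed to compounds without camptothecin for a minimum 48 hr at 37 °C.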
HepG2 tox: HepG2 cytotoxicity, counter-screen for TGF-b inhibitors; HepG2 CAGA-GFP viability, ATP luminescence, 18 h; Potency, µM (series often up to 46.1 µM), for inactives: at the highest dose activity change, negative = cytotoxicity, usual class: cytotoxic; 410,000 tested, 0.76% active; AID 588856
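HepG2 CAGA-GFP cells (1000/well, DMEM with 1% FBS) received compound, then TGF-beta at 500 pg/mL final, and were incubated 18 hours at 37 degrees C. Viability was read by CellTiter-Glo luminescence. Media-only wells were set as complete cell-killing and DMSO as no toxicity.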
HT1080 IDH1KD tx: HT-1080 IDH1 knockdown cell toxicity (counter line). HT-1080 IDH1 knockdown viability, ATP luminescence, 48 h. AID 686971. Potency, µM (titrated, usually from 46.1 µM), inactives show at the highest dose activity, negative = toxicity, actives largely listed as cytotoxic. 360,000 tested, 2% active;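 note: 0% = DMSO wells and -100% = cell-free medium wells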
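After a 2 h attachment period, IDH1KD HT-1080 cells took pin-transferred compound for 48 h at 37 °C; ATP-based luminescence after 10 min room-temperature reagent incubation reported viability.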
TGFb SMAD3 inh: TGF-b pathway inhibition; Potency, µM (series often up to 46.1 µM), without a hit: top-dose activity, negative = inhibition, hits mostly inhibitors; 410,000 tested, 1.2% active; HepG2 CAGA-GFP TGF-b/SMAD3 reporter, GFP fluorescence, 18 h; TGF-beta stimulated, 500 pg/mL final; note: % is set by controls: 0 for no effect and ±100 for the full control effect; nearly all actives have a fitted effect of over 65% in size
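HEPG2 CAGA-GFP, 1000 cells/well; 2 h settle, 37 C; cpd via pin tool; TGF-b 500 pg/mL final; 18 h, 37 C; GFP imaging ex488/em500-530; %Activity normalised to -TGF-b and +DMSO controls; CRC fit, curve class.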
DT40 TDP1 CPT: growth inhibition of DT40 Tdp1-/-;hTDP1 cells with camptothecin (screen for TDP1 inhibitors); 420,000 tested, 12% active; AID 686979; chicken DT40 Tdp1-/-;hTDP1 cells + 20 nM CPT, ATP luminescence, 48 h; Potency, µM (doses to about 46.2 µM), without a hit: at the highest dose activity change, negative = growth inhibition, actives largely listed as inhibitors; note: % is set by controls: 0 for no effect and ±100 for the full control effect; nearly all actives have a fitted effect of over 55% in size
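Chicken DT40 Tdp1-/- cells stably complemented with human TDP1 were seeded at 400 cells/well in medium containing 20 nM camptothecin, exposed to pin-transferred compounds, and grown at 37 °C for at least 48 hr. Viability was read as ATP luminescence.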
HT1080-NT tox: kills 2HG-producing HT-1080-NT fibrosarcoma cells. HT-1080-NT fibrosarcoma viability, CellTiter-Glo ATP luminescence, 48 h. Potency, µM (top dose mostly 46.1 µM), without a hit: at the highest dose activity, negative = less viability, usual class: cytotoxic. 360,000 tested, 1.6% active;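 note: NT is the 2HG producing partner of a matched IDH1 knockdown line; 0% = DMSO-treated cells and -100% = media-only wells without cells; nearly all actives have a fitted effect of over 55% in size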
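Viability by CellTiter-Glo luminescence after 48 h compound exposure at 37C of HT-1080-NT cells (750/well, RPMI, 5% FBS). % activity scaled between DMSO wells and medium-only wells, then curve-fitted and categorized by curve class.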
* marks the source's active call; other numbers are inactive results; ? = inconclusive; . = not tested or not shown; [ ] = another dose, or the depositor's remark. This is a sample that favours compounds with a hit; in the whole collection about 17% have one here. Calls come from the whole dose curve; as a rule, active = well fitted curve in the direction sought with a large enough effect; inconclusive = small, poorly fitted or top-dose-only effect, or another doubt; inactive = no such curve, though single readings can be large; an effect the other way counts as inactive or inconclusive. Potency is the fitted concentration of half-maximal effect.

SMILES | TDP1 cell noCPT | HepG2 tox | HT1080 IDH1KD tx | TGFb SMAD3 inh | DT40 TDP1 CPT | HT1080-NT tox
CCCCCCC1CC(=CN(C)C)C(=O)O1 (stereo not drawn) | 16µM* | -28% | -30% | ? | ? | ?
CCOC(=O)c1sc2nc(CC(=O)OC)nc(NCc3ccc(Cl)cc3)c2c1C | 5.8µM* | 1% | 15% | 3% | 4.1µM* | 2%
COc1ccc(/C=C2\N=C(C)N(c3ccc4ccccc4c3)C2=O)cc1OC | 5.8µM* | -7% | -6% | 15% | ? | -9%
CCn1c(N)[n+](CC(=O)Nc2ccc(SC(F)F)cc2)c2ccccc21 | 13µM* | 14µM* | ? | ? | ? | ?
Cc1ccc(S(=O)(=O)Nc2ccc3nc(C)sc3c2)c(C)c1 | 15µM* | -6% | 0% | -13% | ? | -17%
Cc1ccc(C2=NC(C)(C)N=C2SCC(=O)Nc2ccc(Cl)cc2)cc1 | ? | -19% | ? | 14% | 21µM* | ?
COc1ccc(C(=O)Nc2ccc(N3CCN(C(=O)c4cccs4)CC3)cc2)cc1Br | 18µM* | -15% | -27% | -16% | 21µM* | -19%
COc1cccc(C2=NC(C)(C)NC(c3ccccc3O)C2)c1 (stereo not drawn) | 18µM* | 18µM* | -5% | ? | 15µM* | 0%
Cc1ccc(C(=O)/C=C/c2ccc(Br)cc2)o1 | 23µM* | -27% | -9% | 0% | ? | -22%
S=c1[nH]nc(-c2cccnc2)n1/N=C/C=C/c1ccccc1 | -3% | -8% | 0% | -5% | -26% | 27%
COc1cc2ncnc(NCc3cccs3)c2cc1OC | -25% | 1% | 0% | 3% | ? | 7%
O=C(CNC(=O)Cn1ccc2ccccc2c1=O)NCCCN1CCN(c2cccc(Cl)c2)CC1 | 26µM* | -16% | -7% | -8% | ? | -8%
Cc1ccc2cc(COC(=O)c3cccc([N+](=O)[O-])c3)c(=O)[nH]c2c1 | 0% | -17% | -5% | -6% | -3% | -2%
COc1cccc(-c2cnc3c(NC=O)cc(-c4cc(OC)c(OC)c(OC)c4)cn23)c1 | ? | -47% | 16µM* | 32% | ? | ?
COc1ccccc1NC(=O)/C=C\c1ccco1 | -28% | -8% | 3% | -5% | ? | 10%
COC(=O)CNC(=O)C(=O)OC | -2%[4.12 µM] | . | . | . | 5%[4.12 µM] | .
CC(=O)NCCOc1nc(N2CCCCC2)nc(N2CCCCC2)n1 | 15µM* | -6% | 0% | -5% | -25% | -1%
Cc1oc(-c2cccc(NC(=O)c3ccccn3)c2)nc1CNC(=O)c1ccc(C(F)(F)F)cc1 | -24% | . | . | . | 0%[9.04 µM] | .
CCS(=O)(=O)N1CCc2cc(C(=O)Nc3cc(C(F)(F)F)ccc3Cl)ccc21 | ? | -23% | . | 8% | ? | .
O=C(CC1S/C(=N/N=C/c2ccco2)NC1=O)Nc1cccc(Cl)c1Cl (stereo not drawn) | 1% | -8% | 3% | -10% | 11% | -3%
CC(C)C[C@H]1CN=C(Nc2ccccc2)N1CC(C)C | -24% | -14% | -2% | 6% | -26% | -1%
COc1ccc(-c2nc(NC(=O)C3CCN(c4nc5ccccc5o4)CC3)sc2C)cc1 | ? | -28% | ? | ? | 16µM* | ?
